Measurements reported in the supplement of paper PMC12808144.
A number with no mark means an inactive call.

The compounds below were run on Mel-DCC-11-R (assay: cell viability relative to DMSO control (fraction of DMSO control); higher = less cytotoxic, active = 0.8 or less). Conditions: 1 µM; 120 h; vemurafenib co-treatment 0 µM.
Procedure: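 Same 315-drug TargetMol library at 1 µM in duplicate, 120 h, ATPlite luminescence normalised to DMSO controls, on the vemurafenib-resistant subline Mel-DCC-11-R cultured alone or with 8 µM vemurafenib co-treatment (Mel-DCC-11-R + V).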

Row | Structure (SMILES) | cell viability
1 | CN(C)C(=O)COC(=O)Cc1ccc(OC(=O)c2ccc(N=C(N)N)cc2)cc1.CS(=O)(=O)O [Camostat mesilate] | 1.1
2 | CCN1CCN(Cc2ccc(Nc3ncc(F)c(-c4cc(F)c5nc(C)n(C(C)C)c5c4)n3)nc2)CC1 [Abemaciclib] | 1.38
3 | CC(=O)c1c(C)c2cnc(Nc3ccc(N4CCNCC4)cn3)nc2n(C2CCCC2)c1=O.O=S(=O)(O)CCO [Palbociclib Isethionate] | 1.6
4 | CC(C)(C#N)c1cc(Cn2cncn2)cc(C(C)(C)C#N)c1 [Anastrozole] | 1
5 | N#CC[C@H](C1CCCC1)n1cc(-c2ncnc3[nH]ccc23)cn1 [(R)-Ruxolitinib] | 0.967
6 | CCCS(=O)(=O)Nc1ccc(F)c(C(=O)c2c[nH]c3ncc(-c4ccc(Cl)cc4)cc23)c1F [Vemurafenib] | 0.991
7 | CCc1cn([C@H]2C[C@H](O)[C@@H](CO)O2)c(=O)[nH]c1=O [Edoxudine] | 0.776 (active)
8 | Cl.N=C1CCCN1Cc1[nH]c(=O)[nH]c(=O)c1Cl.O=c1[nH]c(=O)n([C@H]2C[C@H](O)[C@@H](CO)O2)cc1C(F)(F)F.O=c1[nH]c(=O)n([C@H]2C[C@H](O)[C@@H](CO)O2)cc1C(F)(F)F | 1.23
9 | CC1(COc2ccc3c(c2)ncn3-c2ccc3cccc(N4CCC(N)CC4)c3n2)COC1 [Crenolanib] | 1.26
10 | CCCCCCCCCCCCCCCC(=O)OC/C=C(C)/C=C/C=C(C)/C=C/C1=C(C)CCCC1(C)C [Retinol palmitate] | 1.02
11 | Cn1cnc2c(F)c(Nc3ccc(Br)cc3F)c(C(=O)NOCCO)cc21 [Binimetinib] | 0.664 (active)
12 | O=C1c2c(O)ccc(O)c2C(=O)c2c(NCCNCCO)ccc(NCCNCCO)c21 [Mitoxantrone] | 1.26
13 | COc1c(OCCCN2CCOCC2)ccc2c1N=C(NC(=O)c1cnc(N)nc1)N1CCN=C21 [Copanlisib] | 0.671 (active)
14 | COc1ccc(C[C@H](N)C(=O)N[C@H]2[C@@H](O)[C@H](n3cnc4c(N(C)C)ncnc43)O[C@@H]2CO)cc1.Cl.Cl [Puromycin dihydrochloride] | 0.309 (active)
15 | COc1cc2nccc(Oc3ccc(NC(=O)NC4CC4)c(Cl)c3)c2cc1C(N)=O [Lenvatinib] | 1.03
16 | CCN(CC)C(=S)SSC(=S)N(CC)CC [Disulfiram] | 0.442 (active)
17 | C=CC(=O)N1CCC[C@@H](n2nc(-c3ccc(Oc4ccccc4)cc3)c3c(N)ncnc32)C1 [Ibrutinib] | 0.855
18 | CC(C)CN(C[C@@H](O)[C@H](Cc1ccccc1)NC(=O)O[C@H]1CCOC1)S(=O)(=O)c1ccc(N)cc1 [Amprenavir] | 0.854
19 | Oc1c(I)cc(Cl)c2cccnc12 [Clioquinol] | 0.866
20 | C=C(c1ccc(C(=O)O)cc1)c1cc2c(cc1C)C(C)(C)CCC2(C)C [Bexarotene] | 1.07

Same assay, conditions: 1 µM; 120 h; vemurafenib co-treatment 8 µM

Row | Structure (SMILES) | cell viability
21 | CN(C)C(=O)COC(=O)Cc1ccc(OC(=O)c2ccc(N=C(N)N)cc2)cc1.CS(=O)(=O)O [Camostat mesilate] | 1.21
22 | CCN1CCN(Cc2ccc(Nc3ncc(F)c(-c4cc(F)c5nc(C)n(C(C)C)c5c4)n3)nc2)CC1 [Abemaciclib] | 0.669 (active)
23 | CC(=O)c1c(C)c2cnc(Nc3ccc(N4CCNCC4)cn3)nc2n(C2CCCC2)c1=O.O=S(=O)(O)CCO [Palbociclib Isethionate] | 1.19
24 | CC(C)(C#N)c1cc(Cn2cncn2)cc(C(C)(C)C#N)c1 [Anastrozole] | 1.01
25 | N#CC[C@H](C1CCCC1)n1cc(-c2ncnc3[nH]ccc23)cn1 [(R)-Ruxolitinib] | 1.03
26 | CCCS(=O)(=O)Nc1ccc(F)c(C(=O)c2c[nH]c3ncc(-c4ccc(Cl)cc4)cc23)c1F [Vemurafenib] | 0.905
27 | CCc1cn([C@H]2C[C@H](O)[C@@H](CO)O2)c(=O)[nH]c1=O [Edoxudine] | 0.802
28 | Cl.N=C1CCCN1Cc1[nH]c(=O)[nH]c(=O)c1Cl.O=c1[nH]c(=O)n([C@H]2C[C@H](O)[C@@H](CO)O2)cc1C(F)(F)F.O=c1[nH]c(=O)n([C@H]2C[C@H](O)[C@@H](CO)O2)cc1C(F)(F)F | 1.1
29 | CC1(COc2ccc3c(c2)ncn3-c2ccc3cccc(N4CCC(N)CC4)c3n2)COC1 [Crenolanib] | 1.35
30 | CCCCCCCCCCCCCCCC(=O)OC/C=C(C)/C=C/C=C(C)/C=C/C1=C(C)CCCC1(C)C [Retinol palmitate] | 0.978
31 | Cn1cnc2c(F)c(Nc3ccc(Br)cc3F)c(C(=O)NOCCO)cc21 [Binimetinib] | 0.406 (active)
32 | O=C1c2c(O)ccc(O)c2C(=O)c2c(NCCNCCO)ccc(NCCNCCO)c21 [Mitoxantrone] | 0.574 (active)
33 | COc1c(OCCCN2CCOCC2)ccc2c1N=C(NC(=O)c1cnc(N)nc1)N1CCN=C21 [Copanlisib] | 0.254 (active)
34 | COc1ccc(C[C@H](N)C(=O)N[C@H]2[C@@H](O)[C@H](n3cnc4c(N(C)C)ncnc43)O[C@@H]2CO)cc1.Cl.Cl [Puromycin dihydrochloride] | 0.58 (active)
35 | COc1cc2nccc(Oc3ccc(NC(=O)NC4CC4)c(Cl)c3)c2cc1C(N)=O [Lenvatinib] | 1.17
36 | CCN(CC)C(=S)SSC(=S)N(CC)CC [Disulfiram] | 0.108 (active)
37 | C=CC(=O)N1CCC[C@@H](n2nc(-c3ccc(Oc4ccccc4)cc3)c3c(N)ncnc32)C1 [Ibrutinib] | 0.733 (active)
38 | CC(C)CN(C[C@@H](O)[C@H](Cc1ccccc1)NC(=O)O[C@H]1CCOC1)S(=O)(=O)c1ccc(N)cc1 [Amprenavir] | 0.833
39 | Oc1c(I)cc(Cl)c2cccnc12 [Clioquinol] | 0.847
40 | C=C(c1ccc(C(=O)O)cc1)c1cc2c(cc1C)C(C)(C)CCC2(C)C [Bexarotene] | 1.59
